Source: PubChem (National Center for Advancing Translational Sciences (NCATS))
POLH inh: inhibitors of human DNA polymerase eta; Potency, µM (highest dose often 114 µM), most hits filed as inhibitors; recombinant Pol eta, fluorescent DNA replication assay; Q9Y253; AID 588591; actives 1.2% (n = 390,000)
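Fluorescent replication assay: 50 nM final substrate added after a 15 min room-temperature compound preincubation with 10 nM enzyme. Signal taken at 0 min and again at 10 min.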
Pol beta inh: blocks human DNA polymerase beta activity. Pol beta primer extension/strand displacement, fluorescence kinetic. P06746. actives 1.3% (n = 340,000). Potency, µM (titrated, usually from 114 µM), hits mostly inhibitors
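Human Pol beta at 10 nM; strand-displacement substrate 50 nM final. Compound exposure 15 min at room temperature before start, reaction 10 min at room temperature.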
WRN inhibitor: WRN helicase (human) inhibition; WRN helicase unwinding, fluorescent forked duplex, kinetic; Potency, µM (titrated, usually from 114 µM), actives largely listed as inhibitors; actives 0.46% (n = 360,000); note: nearly all actives have a fitted effect of over 55% in size
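Kinetic fluorescence helicase assay: unwinding of a quenched forked DNA duplex (100 nM final) with 2 mM ATP final raises red fluorescence (525/598 nm). Compounds sat 15 min at room temperature with 20 nM WRN beforehand.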
L3MBTL1 block: L3MBTL1 (human) inhibition | Q9Y468 | AlphaScreen L3MBTL1–H3K9me1 peptide binding | Potency, µM (doses to about 57.1 µM), most hits filed as inhibitors | actives 0.66% (n = 230,000); note: nearly all actives have a fitted effect of over 60% in size
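L3MBTL1 50 nM + b-AHA-H3(1-15)K9me1 75 nM, 30 min RT; compound added, 30 min RT; streptavidin donor/Ni-chelate acceptor beads 10 ug/mL each final, 30 min RT dark; AlphaScreen read.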
POLI inh: DNA polymerase iota (human) inhibition; Potency, µM (top dose mostly 115 µM), hits mostly inhibitors; AID 588590; actives 1% (n = 390,000); Pol iota fluorescent replication assay, 10 min; Q9UNA4
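Pol iota at 10 nM preincubated 15 min with compounds at room temperature; reaction started with fluorescent substrate, 50 nM final. Fluorescence read kinetically at 0 and 10 min; buffer-only wells as negative control.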
POLK inh: DNA polymerase kappa (human) inhibition. Q9UBT6. AID 588579. Potency, µM (top dose mostly 107 µM), usual class: inhibitors. actives 0.53% (n = 400,000). purified Pol kappa, fluorescent DNA synthesis assay, 10 min
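Kinetic fluorescence readout at 0 and 10 min followed reaction start with substrate at 50 nM final. Beforehand, enzyme (10 nM Pol kappa) stood 15 min with compound at room temperature; buffer-only wells were negative controls.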
Large screens that a line does not name were inactive; ! = not confirmed by another sample. This is a sample that favours compounds with a hit; in the whole collection about 2.5% have one here. Calls come from the whole dose curve; as a rule, active = well fitted curve in the direction sought with a large enough effect; inconclusive = small, poorly fitted or top-dose-only effect, or another doubt; inactive = no such curve, though single readings can be large; an effect the other way counts as inactive or inconclusive.

O=C(Nc1ccccc1-c1ccccc1)C1CCC1	none
O=C(O)CC(c1ccccc1)n1cccc1 (stereo not given)	none
Cc1ccc(C(=O)COC(=O)c2ccc(Cl)c(N)c2)s1	WRN inhibitor inconclusive (no result: Pol beta inh)
O=C1c2c(O)cc(O)cc2O[C@@]12c1c(cc(O)c3c1O[C@H](c1ccc(O)cc1)[C@@H](O)C3)O[C@@H]2c1ccc(O)cc1	POLI inh inconclusive, POLK inh inconclusive
O=C1c2cccc([N+](=O)[O-])c2C(=O)N1CCO	none (no result: L3MBTL1 block)
COc1ccc(C(=O)Cn2cc([N+](=O)[O-])nc2C)cc1	none (no result: L3MBTL1 block)
CC(=O)N=C1SC2CS(=O)(=O)CC2N1c1ccc(-c2nc3ccc(C)cc3s2)cc1 (stereo not given)	none (no result: POLH inh, WRN inhibitor, POLI inh, POLK inh)
CC(=O)Nc1ccc2nc(NC(=O)COc3ccccc3C)sc2c1	none (no result: L3MBTL1 block)
O=C1CC(SC(=S)C2CCCC2=O)C(=O)N1 (stereo not given)	POLH inh 7.1µM, WRN inhibitor 35µM (no result: Pol beta inh, L3MBTL1 block, POLI inh, POLK inh)
COc1ccc(C(O)(CCN2CCCCC2)C2CCCCC2)cc1 (stereo not given)	none (no result: L3MBTL1 block)
CC(=O)c1ccc(C(=O)Nc2nnc(-c3ccc(Cl)cc3)o2)cc1	POLI inh inconclusive (no result: L3MBTL1 block)
COc1ccccc1N1CCN(CCN2C(=O)C3CCCCN3C2=O)CC1 (stereo not given)	none
CC12CN3CC(C)(CN(C1)C3c1c[nH]c3ccccc13)C2=O (stereo not given)	none
CCC(=O)Nc1ccc(NC(=S)NC(=O)/C=C/c2ccccc2)cc1	POLH inh inconclusive, Pol beta inh 10µM, WRN inhibitor inconclusive, POLI inh inconclusive
O=C1CCCN2N=C(SCC(=O)Nc3nccs3)SC2=N1	POLH inh 79.4µM, Pol beta inh 31.6µM, WRN inhibitor inconclusive, POLI inh inconclusive
O=C(NCc1ccco1)c1cccn2c(=O)c3cc4ccccc4cc3nc12	Pol beta inh 14µM (no result: POLH inh, WRN inhibitor, L3MBTL1 block, POLI inh, POLK inh)
CCC1C(=O)C(C)(C)C(=O)OC1c1ccc([N+](=O)[O-])cc1 (stereo not given)	Pol beta inh 89.1µM
Oc1cc(O)c2c(c1)O[C@H](c1ccc(O)c(O)c1)[C@@H](O)C2	POLH inh 28µM!, Pol beta inh 13µM, POLI inh inconclusive, POLK inh inconclusive (no result: WRN inhibitor, L3MBTL1 block)
COc1cccc(N2CC(C(=O)Nc3nnc(SCC(=O)NC4CCCC4)s3)CC2=O)c1 (stereo not given)	POLH inh inconclusive, POLI inh inconclusive (no result: L3MBTL1 block)
COc1ccc(OC)c(NC(=O)CCCOc2cc(=O)n(C)c3ccccc23)c1	none (no result: WRN inhibitor, L3MBTL1 block)
COc1ccc(Cl)cc1NC(=O)c1c(NCc2cccnc2)sc2c1CCCC2	POLH inh inconclusive (no result: WRN inhibitor, L3MBTL1 block)
O=C1/C(=C\c2ccco2)SC(=S)N1C1CCCCC1	Pol beta inh 45µM (no result: POLH inh, WRN inhibitor, POLI inh, POLK inh)
COc1cc(OC)c2ccc(=O)oc2c1C(CC(=O)N1CCCC(C)C1)c1ccc2c(c1)OCO2 (stereo not given)	POLH inh 39.8µM, Pol beta inh 39.8µM, POLI inh inconclusive, POLK inh inconclusive (no result: L3MBTL1 block)
CCOc1ccc(NS(=O)(=O)c2ccc(NS(=O)(=O)c3ccccc3)cc2)cc1	none (no result: L3MBTL1 block)
Cc1cc(C(=O)C(C)Cl)c(C)n1Cc1ccco1 (stereo not given)	POLH inh 71µM, Pol beta inh inconclusive, WRN inhibitor inconclusive, POLI inh 16µM, POLK inh inconclusive
Cc1cc(C)cc(NC(=O)CSCn2nnc3c(=O)[nH]c(Cc4ccc(F)cc4)nc32)c1	POLH inh inconclusive, Pol beta inh 39.8µM, POLI inh 79.4µM, POLK inh 79.4µM (no result: WRN inhibitor, L3MBTL1 block)
COc1cc(OC)c2c(-c3ccccc3)cc(=O)oc2c1C(CCN1CCCCC1)c1ccc2c(c1)OCO2 (stereo not given)	POLH inh inconclusive (no result: L3MBTL1 block)
C#CCOCCOCCOCCNc1nc(N2CCN(C(=O)[C@H](Cc3ccc(O)cc3)n3cc([C@@H](N)C(C)CC)nn3)CC2)nc(N2CCN(C(=O)[C@H](Cc3cc4ccccc4[nH]3)n3cc([C@@H](N)C(C)CC)nn3)CC2)n1 (stereo not given in full)	Pol beta inh 25.1µM, L3MBTL1 block inconclusive, POLI inh 28.2µM
O=c1[nH]cnc2c1ncn2C1OC(CO)CC1F (stereo not given)	none (no result: POLH inh, Pol beta inh, L3MBTL1 block, POLI inh, POLK inh)
CC(=O)c1ccc(OC(=O)c2nc(-c3ccccc3)oc2C)cc1	POLH inh inconclusive, Pol beta inh 50µM, POLI inh inconclusive (no result: L3MBTL1 block)
CCc1nnc(NS(=O)(=O)c2ccc(NC(=S)NC(=O)/C=C/c3ccc(OC)cc3)cc2)s1	WRN inhibitor inconclusive, POLI inh 45µM, POLK inh inconclusive
O=C(O)c1ccc(N2C(=O)CC(SC(=Nc3ccccc3)Nc3ccccc3)C2=O)cc1 (stereo not given)	none
CCN(CC(=O)Nc1ccc(NC(C)=O)cc1)C(=O)c1cc(-c2ccccc2Cl)nc2ccccc12	none (no result: Pol beta inh, L3MBTL1 block)
COc1cccc2sc(Nc3nc4ccc(NC(C)=O)cc4s3)nc12	POLH inh inconclusive, Pol beta inh inconclusive, WRN inhibitor inconclusive, POLI inh 16µM, POLK inh 45µM
O=C1CCc2cc(S(=O)(=O)NC3CCCCC3)cc3c2N1CC3	POLH inh inconclusive, L3MBTL1 block inconclusive, POLI inh 50.1µM (no result: Pol beta inh)
Cc1cc(C)c2nc3nc(C)c(C)cc3c(N)c2c1	Pol beta inh 16µM, POLI inh 32µM, POLK inh inconclusive
Cc1oc(-c2ccccc2)nc1C(=O)O	none
Cc1[nH]c2ccccc2c1N=Nc1ccccc1C(=O)O	POLH inh 35.5µM, Pol beta inh 31.6µM, WRN inhibitor inconclusive, L3MBTL1 block inconclusive, POLI inh inconclusive, POLK inh inconclusive
CC(C)(C)C(=O)OCOP(=O)(OCOC(=O)C(C)(C)C)C(C)(Oc1ccc(O)cc1)P(=O)(OCOC(=O)C(C)(C)C)OCOC(=O)C(C)(C)C	POLK inh 35.5µM (no result: POLH inh, Pol beta inh, WRN inhibitor, L3MBTL1 block, POLI inh)
O=Cc1c(-c2ccc(Cl)cc2)oc2ccc(O)cc12	POLH inh 44.7µM, WRN inhibitor inconclusive, POLI inh inconclusive, POLK inh inconclusive (no result: Pol beta inh, L3MBTL1 block)
CC1=NN(c2ccc(N)cc2)C(=O)C1	POLH inh inconclusive, WRN inhibitor 44.7µM, POLI inh inconclusive, POLK inh inconclusive (no result: L3MBTL1 block)
Cc1ccc(C)c(-n2c(N)c(C#N)c3nc4ccccc4nc32)c1	POLI inh 25µM (no result: WRN inhibitor, L3MBTL1 block)
CC1CCCC(NC(=O)C2CCN(S(=O)(=O)N3CCC4(CC3)OCCO4)CC2)C1C (stereo not given)	none
CCOc1ccc(-c2nnc(SCC(=O)NC3CC3)o2)cc1	none (no result: Pol beta inh)
COc1ccc(CC(=O)O)cc1O	none
N#Cc1c(N)sc(=S)c2c1CCCCC2	POLH inh 12.6µM, Pol beta inh 12.6µM, WRN inhibitor 20µM, L3MBTL1 block inconclusive, POLI inh inconclusive, POLK inh 28.2µM
O=C(CCCN1C(=O)/C(=C/c2cccs2)SC1=S)Nc1cccc(C(=O)O)c1	none
O=c1nc(/C=C/c2cccn2-c2ccc([N+](=O)[O-])cc2)cc(C(F)(F)F)[nH]1	POLH inh 45µM, Pol beta inh inconclusive, WRN inhibitor inconclusive, POLI inh 40µM, POLK inh 89µM (no result: L3MBTL1 block)
CC(=O)c1c(C)[nH]c(C(=O)OCC(=O)c2c[nH]c3ccccc23)c1C	POLI inh 79µM (no result: Pol beta inh)
Nc1nccnc1C(=O)OCC(=O)Nc1ccc2[nH]c(=O)[nH]c2c1	POLH inh 22µM, WRN inhibitor inconclusive, POLI inh 20µM, POLK inh inconclusive (no result: Pol beta inh)
